# Compounds with a hit are over-represented: about 9.3% of the library has one in this group of screens.
# NPC1 prom act: activates the NPC1 promoter. Huh7 NPC1 promoter luciferase reporter, 24 h. AID 485313. hit rate 2.4% among 320,000. Potency, µM (titrated, usually from 9.22 µM), without a hit: at the top dose activation, hits mostly activators; also: % of control where 0% means no effect; nearly all actives have a fitted effect of over 60% in size
#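 Luminescence from an NPC1 promoter-driven luciferase reporter in stably transfected Huh7 cells was measured after 24 h compound treatment at 37 °C, followed by 10 min ambient incubation with luciferase detection reagent.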
# Rab9 prom act: activators of Rab9 promoter; Huh7 Rab9 promoter-luciferase reporter, luminescence, 24 h; Potency, µM (highest dose often 9.22 µM), without a hit: at the highest dose activation, negative = inhibition, most hits filed as activators; hit rate 2.8% among 320,000; AID 485297; also: % of control where 0% means no effect; nearly all actives have a fitted effect of over 60% in size
#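 Luciferase signal after 10 min detection reagent at ambient indicates Rab9 promoter upregulation; stably transfected Huh7 cells were treated 24 h with compound in DMSO at 37 °C, 5% CO2.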
# ELG1 genotox: induces genotoxicity in HEK293T cells with luciferase-tagged ELG1 | HEK293T ELG1-luciferase reporter, luminescence, 16 h | Potency, µM (doses to about 46 µM), inactives show at the highest dose activity change, positive = activation, most hits filed as activators | hit rate 1.3% among 330,000; also: % of control where 0% means no effect; nearly all actives have a fitted effect of over 60% in size
#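 Genotoxic stress is detected as increased luminescence from luciferase-tagged ELG1 in HEK293T cells, measured with ONE-Glo after a 16 hr treatment at 37 °C.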
# FLuc counter: counter-screen for miR-21 project: firefly luciferase inhibitors or activators. P08659. purified FLuc, Km substrates, luminescence inhibition. Potency, µM (top dose mostly 57.5 µM), for the others: at the top dose activity change, negative = inhibition, actives largely listed as inhibitors. hit rate 6.9% among 360,000. AID 588342;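 also: plate controls were vehicle for no effect and reference inhibitor for full effect; nearly all actives have a fitted effect of over 55% in size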
# Target sequence (P08659 whole entry, looked up): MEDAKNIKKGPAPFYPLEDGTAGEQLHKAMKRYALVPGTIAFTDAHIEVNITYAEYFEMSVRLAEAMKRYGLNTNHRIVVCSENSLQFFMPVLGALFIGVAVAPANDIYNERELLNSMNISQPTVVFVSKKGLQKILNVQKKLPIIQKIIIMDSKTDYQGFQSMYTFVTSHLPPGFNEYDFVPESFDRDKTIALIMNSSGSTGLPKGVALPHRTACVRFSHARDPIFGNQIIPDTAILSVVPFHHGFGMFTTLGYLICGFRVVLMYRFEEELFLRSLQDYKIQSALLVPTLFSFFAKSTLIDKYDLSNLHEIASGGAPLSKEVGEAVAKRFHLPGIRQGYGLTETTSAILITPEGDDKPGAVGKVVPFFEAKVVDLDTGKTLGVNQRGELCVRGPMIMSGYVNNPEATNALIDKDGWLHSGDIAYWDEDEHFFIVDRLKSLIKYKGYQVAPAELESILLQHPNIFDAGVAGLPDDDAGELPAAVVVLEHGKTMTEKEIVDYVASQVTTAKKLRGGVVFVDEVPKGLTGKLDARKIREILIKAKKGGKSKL
#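 Purified P. pyralis luciferase (10nM final) with 10uM D-luciferin and 10uM ATP (Km levels) in 50mM Tris acetate pH 7.5, 10mM Mg acetate, 0.01% Tween-20, 0.05% BSA; qHTS 6-point titration, ~60 µM downward; luminescence read.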
# ELG1 repair inh: ELG1-dependent DNA repair inhibition; HEK293T ELG1-luciferase reporter, luminescence, 16 h; DNA damage induced by 5-fluorouridine; Potency, µM (highest dose often 46.1 µM), without a hit: at the top dose activity change, negative = inhibition, most hits filed as inhibitors; hit rate 2.3% among 330,000; also: % is scaled to controls: 0 for no effect and ±100 for the full control effect; nearly all actives have a fitted effect of over 55% in size
#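 Overnight (16 hr) co-exposure of 2,000 cells/well to 5-fluorouridine and compound at 37 °C preceded detection. Luciferase was quantified via ONE-Glo luminescence; loss of signal denotes inhibition.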
# SMN2 splice up: SMN2 splice variant enhancement; hit rate 2.8% among 210,000; Potency, µM (top dose mostly 46.1 µM), without a hit: at the highest dose activity change, positive = activation, usual class: activators; AID 1458; HEK293 SMN2-luciferase splicing reporter, luminescence, 30-36 h; also: % of control where 0% means no effect; nearly all actives have a fitted effect of over 55% in size
#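 qHTS luciferase splicing reporter: luminescence rises when SMN2 exon 7 is included in transfected HEK293 cells. Compound exposure lasted 30-36 h at 37C, with 4.5 mM final sodium butyrate as control, followed by a ONE-Glo read.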
# * marks the source's active call; other numbers are inactive results; u = inconclusive; x = no result shown; [ ] = remark or other dose. Calls follow the shape of the dose curve; as a rule, active = well fitted curve in the direction sought with a large enough effect; inconclusive = small, poorly fitted or top-dose-only effect, or another doubt; inactive = no such curve, though single readings can be large; an effect the other way counts as inactive or inconclusive. Potency is read from the fitted curve at half-maximal effect.
SMILES,NPC1 prom act,Rab9 prom act,ELG1 genotox,FLuc counter,ELG1 repair inh,SMN2 splice up
CC(C(=O)O)n1c(-c2ccn[nH]2)n[nH]c1=S (stereo unspecified),1%,-2%,-1%,5%,-4%,x
Cn1c(C(=O)N2CCN(c3ncccn3)CC2)cc2c(=O)n(C)c3ccccc3c21,1%,6%,-2%,-3%,9.2µM*,-3%
COc1ccc2cc(S(=O)(=O)c3ccccc3F)c(=O)oc2c1,x,x,x,0%,x,-10%
O=C(N/N=C/c1cn(-c2ccccc2)nc1-c1cc2ccccc2o1)c1c[nH]c2ccccc12,1.8µM*,1.4µM*,u,1.9µM*,u,4µM*
Cc1nnc(NC(=O)C2CC(=O)N(c3ccccc3)C2)s1 (stereo unspecified),-1%,-2%,4%,2%,u,x
Cc1ccc(NNC(=O)c2cc(C)on2)c(C)c1,0%,3%,10%,-1%,u,x
Cc1ccc(NNC(=O)C(O)(c2cccc(C(F)(F)F)c2)c2cccc(C(F)(F)F)c2)cc1,-1%,-6%,-4%,2%,18µM*,-70%
CC(=O)N(c1ccccc1)C1CCCC1,-1%,-8%,-1%,1%,4%,-16%
O=C(COC(=O)c1cccnc1Cl)c1cccc(Cl)c1,2%,17%,11%,13µM*,u,-4%
C=CCN=c1scc(C)n1/N=C/c1ccc(O)c(O)c1,-3%,1%,u,27µM*,u,16µM*
CCCCCn1c(-c2ccco2)nc2nc3ccccc3nc21,-2%,2%,-26%,u,u,8%
O=C(O)COn1c(-c2ccccc2)nc2ccc([N+](=O)[O-])cc21,26%,u,18%,15µM*,u,29%
CCCCn1nc(NC(=O)CCC)c2cc3cc(OC)ccc3nc21,20%,4%,7%,-2%,13%,x
CC(C)n1ncc(N2CCOCC2)c(Cl)c1=O,-4%,7%,1%,4%,20%,x
CCOC(=O)c1sc(Nc2nc3c(OC)cccc3s2)nc1C,u,u,u,6.7µM*,u,u
O=C1C2C3C=CC(CC3)C2C(=O)N1/N=C/c1ccc(O)cc1 (stereo unspecified),u,26%,u,15µM*,u,2%
CCOC(=O)N/N=C/c1c(C)c(C(=O)c2ccc(F)cc2)n2ccccc12,3%,-2%,-18%,-2%,u,15%
O=C(Nc1nc2cc3c(cc2s1)OCCO3)c1cccc(N2C(=O)CCC2=O)c1,u,u,9%,0.76µM*,u,x
O=C(c1ccc(CSc2nc3ccncc3n2Cc2ccccc2F)cc1)N1CCCCC1,x,x,x,u,x,-20%
C[C@H](NS(=O)(=O)c1ccccc1)C(=O)N1CCN(C(c2ccccc2)c2ccccc2)CC1,x,x,-5%,x,26µM*,x
CSc1nc(C(C)C)ccc1CNC(=O)CC(C)c1ccccc1 (stereo unspecified),-4%,6%,-8%,1%,u,x
COc1ccc(Cl)cc1NC(=O)c1cc(-c2ccccc2O)n[nH]1,-4%,-2%,-1%,-18%,13%,0%
Cc1ccc2c(c1)C(c1ccncc1)=NNC(c1ccccc1)=N2,u,2.8µM*,7%,17µM*,u,x
CS(=O)(=O)Nc1c(O)ccc2c1CCCC2C1=NCCN1 (stereo unspecified),x,x,x,x,x,2%
Cc1ccc(N2C(=O)c3ccccc3C2C(=O)c2ccc(C)c(C)c2O)cc1 (stereo unspecified),10%,14%,2%,-11%,10%,x
CCCOc1ccc(-c2nc(OC)c3ccccc3n2)cc1,19%,3%,5%,13µM*,u,-10%

# Compound activity: PubChem BioAssay, National Center for Advancing Translational Sciences (NCATS)
